RORg inh = qHTS for inhibitors of ROR gamma transcriptional activity | Drosophila S2 Gal4-RORgamma UAS-luciferase reporter, 20 h | hit rate 5.4% among 310,000 | Nuclear receptor ROR-gamma (Mus musculus), P51450 | Potency, µM (top dose mostly 53.6 µM), for the others: at the highest dose activity change, negative = inhibition, actives largely listed as inhibitors | AID 2551, 2010; also: % is scaled to controls: 0 for no effect and ±100 for the full control effect; nearly all actives have a fitted effect of over 60% in size
Target sequence (P51450 whole entry, looked up, the tested form may be a part): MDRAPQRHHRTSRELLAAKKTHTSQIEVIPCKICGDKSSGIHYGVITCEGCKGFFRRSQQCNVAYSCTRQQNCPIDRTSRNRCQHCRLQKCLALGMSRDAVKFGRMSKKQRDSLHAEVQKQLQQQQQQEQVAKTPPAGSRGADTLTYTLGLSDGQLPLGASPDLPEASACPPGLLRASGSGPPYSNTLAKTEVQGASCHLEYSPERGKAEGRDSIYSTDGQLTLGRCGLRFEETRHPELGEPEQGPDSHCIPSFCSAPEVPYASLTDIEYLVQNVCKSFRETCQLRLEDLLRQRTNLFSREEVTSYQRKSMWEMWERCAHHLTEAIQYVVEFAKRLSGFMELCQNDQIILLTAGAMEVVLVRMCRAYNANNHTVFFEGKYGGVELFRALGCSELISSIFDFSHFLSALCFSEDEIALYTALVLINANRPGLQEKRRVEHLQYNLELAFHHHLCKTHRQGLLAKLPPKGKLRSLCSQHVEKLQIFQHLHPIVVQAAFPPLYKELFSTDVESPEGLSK
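In this cell-based reporter format, copper sulfate (700 uM final) drives Gal4–ROR gamma fusion expression from a metallothionein promoter in Drosophila Schneider cells; compounds preincubated 1 hr, reporter read after 20 hr at ambient temperature.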
Gal4-VP16 FLuc = VP16 counterscreen qHTS for inhibitors of ROR gamma transcriptional activity | hit rate 3.5% among 310,000 | Potency, µM (top dose mostly 53.6 µM), inactives show at the highest dose activity, negative = inhibition, most hits filed as inhibitors | AID 2546, 2010 | Drosophila S2 Gal4-VP16 UAS-luciferase, luminescence, 20 h;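 also: Gal4-VP16 expression switched on by copper sulfate through the metallothionein promoter; % is scaled to controls: 0 for no effect and ±100 for the full control effect; nearly all actives have a fitted effect of over 50% in size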
MCF10A rereplic = A quantitative high throughput screen for small molecules that induce DNA re-replication in MCF 10a normal breast cells; MCF 10A DNA re-replication, Hoechst nuclear intensity, 48 h; Potency, µM (titrated, usually from 46.1 µM), without a hit: at the top dose activity, positive = re-replication, actives largely listed as activators; hit rate 2.9% among 350,000; also: % of control where 0% means no effect; nearly all actives have a fitted effect of over 50% in size
ELG1 DNA repair = qHTS screen for small molecules that inhibit ELG1-dependent DNA repair in human embryonic kidney (HEK293T) cells expressing luciferase-tagged ELG1 | Potency, µM (highest dose often 46.1 µM), without a hit: top-dose activity change, negative = inhibition, usual class: inhibitors | AID 504467, 2011 | HEK293T ELG1-luciferase reporter, luminescence, 16 h; DNA damage induced by 5-fluorouridine | hit rate 2.3% among 330,000; also: % is scaled to controls: 0 for no effect and ±100 for the full control effect; nearly all actives have a fitted effect of over 55% in size
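HEK293T cells expressing luciferase-tagged ELG1 (2,000/well) received 5-Fluorouridine plus compound or DMSO for 16 hr at 37 °C. Luciferase was read by ONE-Glo luminescence after 30 min at room temperature.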
SW480 rerep = A quantitative high throughput screen for small molecules that induce DNA re-replication in SW480 colon adenocarcinoma cells. SW480 DNA re-replication, Hoechst DNA content imaging, 48 h. Potency, µM (doses to about 46.1 µM), for inactives: at the top dose re-replication activation, hits mostly activators. hit rate 1.8% among 340,000. AID 624297, 2012; also: % of control where 0% means no effect; nearly all actives have a fitted effect of over 55% in size
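SW480 cells exposed to compounds for 48 hr at 37 C, 5% CO2, then Hoechst-stained 40 min. Nuclear DNA content imaged by fluorescence scanning (405 nm excitation, 500-530 nm emission); re-replication scored as increased high-intensity nuclei.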
* hit, by the source's call; ? = inconclusive; / = no result shown; [ ] = remark or other dose. Most compounds without a hit are left out; they make up all but 10% or so of the library. Calls follow the shape of the dose curve; as a rule, active = well fitted curve in the direction sought with a large enough effect; inconclusive = small, poorly fitted or top-dose-only effect, or another doubt; inactive = no such curve, though single readings can be large; an effect the other way counts as inactive or inconclusive. Potency is read from the fitted curve at half-maximal effect.

SMILES	RORg inh	Gal4-VP16 FLuc	MCF10A rereplic	ELG1 DNA repair	SW480 rerep
COc1cccc(-c2nn(-c3ccccc3)cc2/C=C\C(=O)c2cccs2)c1	-4%	0%	?	?	?
Fc1ccc(Nc2ccnc(-c3ccccc3C(F)(F)F)n2)cc1	9%	2%	/	/	/
O=C(COC(=O)c1ccc(S(=O)(=O)Nc2ccccc2)cc1)NCCC1=CCCCC1	-15%[10 µM]	-5%	-17%	24%	-3%
CCOc1ccc(CC2NCCc3cc(OCC)c(OCC)cc32)cc1OCC (stereo unspecified)	12%	-23%	?	15µM*	?
Cc1ccc(S(=O)(=O)CCC(=O)Oc2ccc(-c3nnco3)cc2)cc1	/	/	-18%	9%	-97%
Cc1oc(-c2ccc(F)cc2)nc1CN1CCCC(C(=O)N2CCOCC2)C1 (stereo unspecified)	-33%	0%	8%	14%	-35%
O=C(Nc1ccc(C(=O)NCCCN2CCN(c3ccccc3)CC2)cc1)C1=CSCCO1	6%	1%	1%	0%	-3%
CC(OC(=O)C1CSC2(C)CCC(=O)N12)C(=O)Nc1ccc(F)cc1 (stereo unspecified)	/	/	2%	2%	1%
O=C(CN(Cc1ccc(Cl)cc1)S(=O)(=O)c1ccccc1)NCC1CCCO1 (stereo unspecified)	7%	-1%	-21%	-13%	2%
Cc1onc(-c2ccccc2Cl)c1C(=O)N(C)C1CCCCC1	-14%	2.5µM*	3%	?	0%
O=C(Nc1ccccn1)C1(c2ccccc2)CCCC1	-12%	20µM*	-7%	0%	-4%
CC(C)OCCCn1c(-c2ccc(Br)cc2)c[nH]c1=S	1µM*	2.8µM*	18%	-10%	0%
COc1ccc(/C(C)=N/Nc2nc3ccccc3nc2C)cc1	2.5µM*	13µM*	15µM*	?	18µM*
CCCc1nc2sc3c(c2c(=O)[nH]1)CCCC3	7%	21%	-3%	8%	-8%
Cc1ccc(C(=O)N(CCCN(C)C)c2nc3ccc(Cl)cc3s2)cc1C	10µM*	18µM*	5%	-5%	?
O=C(N/N=C/C1CC2C=CC1C2)c1ccccc1O (stereo unspecified)	4.5µM*	?	2%	0%	?
O=C(NCCc1ccccc1)C1CCC(=O)N(Cc2ccc(Cl)cc2)C1 (stereo unspecified)	10%	1%	8%	1%	-6%
CCCCN1CCC[C@H]1CNC(=O)c1cc(C#N)c2ccccc2c1OC	-16%	-4%	/	/	/
Cc1ccc(C=Nc2ccccc2C(N)=O)cc1	5%	0%	12µM*	?	?
COc1ccc2c(c1OC)C(=O)N1c3cccc(Cl)c3C(=O)OC21 (stereo unspecified)	3%	-1%	1.3µM*	-1%	0.65µM*
CCS(=O)(=O)N1Cc2ccccc2CC1C(=O)N1CCN(c2cccc(C)c2C)CC1 (stereo unspecified)	4%	0%	363%[0.0737 µM]	?	1%
O=C(Cc1cccs1)NCc1cccs1	12%	6%	0%	11%	-12%
O=C(CSc1nnc(NC(=O)c2c(F)cccc2F)s1)Nc1ccc(F)cc1	-40%	-7%	1%	?	-11%
COc1cc(OC)c2c(-c3cccc(-c4ccoc4)c3)cc(=O)oc2c1	/	/	7.3µM*	?	?
COc1ccc(-c2nnc(Nc3ccc(CC(N)=O)cc3)c3ccccc23)cc1	30%	-5%	16%	?	7%
COc1ccc(/C=N/Nc2ncnc3c2[nH]c2ccccc23)c(OC)c1OC	4%	0%	?	14%	-107%
Cc1occc1C(=O)N/N=C/C1=C(N2CCOCC2)C(=C\c2ccc(Cl)cc2Cl)/CC1	-12%	18%	2.1µM*	?	2.9µM*
CCSc1nnc(NC(=O)c2cnccn2)s1	-59%	4%	5%	28%	3%
COc1ccc(NC(=O)CSc2c3c(nc4ccccc24)CCCC3)c(OC)c1	-21%	?	21µM*	-10%	?
